Screening data deposited in PubChem by Broad Institute.
miR-122 sensor = blocks miR-122 activity in Huh7 sensor cells. Huh7 miR-122 Renilla luciferase sensor, 48 h; neutral wells = 0, positive control = 100. activation (reporter increase), % at 12.5 µM. actives 0.3% (n = 340,000). AID 602342;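 active = mean replicate activation score at least 90 and every replicate individually at or above 90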;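 also: higher luciferase means less miR-122 activity so hits act as miR-122 inhibitors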
CASP6 VEID inh = caspase-6 (human) enzyme inhibition. P55212. purified caspase-6, Z-VEID-R110 cleavage fluorescence. inhibition, % at 12.5 µM. actives 0.53% (n = 350,000);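 active = mean inhibition across replicates at least about 35%, with every replicate also reaching that limit, limit read from the data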
NSD2 HMT inh = NSD2 (human) methyltransferase inhibition. AID 743445. NSD2 peptide methylation, AlphaScreen, 120 min. actives 0.54% (n = 310,000). inhibition, % at 12.5 µM; in the data active = inhibition above about 50%
Target sequence (O96028 whole entry, looked up): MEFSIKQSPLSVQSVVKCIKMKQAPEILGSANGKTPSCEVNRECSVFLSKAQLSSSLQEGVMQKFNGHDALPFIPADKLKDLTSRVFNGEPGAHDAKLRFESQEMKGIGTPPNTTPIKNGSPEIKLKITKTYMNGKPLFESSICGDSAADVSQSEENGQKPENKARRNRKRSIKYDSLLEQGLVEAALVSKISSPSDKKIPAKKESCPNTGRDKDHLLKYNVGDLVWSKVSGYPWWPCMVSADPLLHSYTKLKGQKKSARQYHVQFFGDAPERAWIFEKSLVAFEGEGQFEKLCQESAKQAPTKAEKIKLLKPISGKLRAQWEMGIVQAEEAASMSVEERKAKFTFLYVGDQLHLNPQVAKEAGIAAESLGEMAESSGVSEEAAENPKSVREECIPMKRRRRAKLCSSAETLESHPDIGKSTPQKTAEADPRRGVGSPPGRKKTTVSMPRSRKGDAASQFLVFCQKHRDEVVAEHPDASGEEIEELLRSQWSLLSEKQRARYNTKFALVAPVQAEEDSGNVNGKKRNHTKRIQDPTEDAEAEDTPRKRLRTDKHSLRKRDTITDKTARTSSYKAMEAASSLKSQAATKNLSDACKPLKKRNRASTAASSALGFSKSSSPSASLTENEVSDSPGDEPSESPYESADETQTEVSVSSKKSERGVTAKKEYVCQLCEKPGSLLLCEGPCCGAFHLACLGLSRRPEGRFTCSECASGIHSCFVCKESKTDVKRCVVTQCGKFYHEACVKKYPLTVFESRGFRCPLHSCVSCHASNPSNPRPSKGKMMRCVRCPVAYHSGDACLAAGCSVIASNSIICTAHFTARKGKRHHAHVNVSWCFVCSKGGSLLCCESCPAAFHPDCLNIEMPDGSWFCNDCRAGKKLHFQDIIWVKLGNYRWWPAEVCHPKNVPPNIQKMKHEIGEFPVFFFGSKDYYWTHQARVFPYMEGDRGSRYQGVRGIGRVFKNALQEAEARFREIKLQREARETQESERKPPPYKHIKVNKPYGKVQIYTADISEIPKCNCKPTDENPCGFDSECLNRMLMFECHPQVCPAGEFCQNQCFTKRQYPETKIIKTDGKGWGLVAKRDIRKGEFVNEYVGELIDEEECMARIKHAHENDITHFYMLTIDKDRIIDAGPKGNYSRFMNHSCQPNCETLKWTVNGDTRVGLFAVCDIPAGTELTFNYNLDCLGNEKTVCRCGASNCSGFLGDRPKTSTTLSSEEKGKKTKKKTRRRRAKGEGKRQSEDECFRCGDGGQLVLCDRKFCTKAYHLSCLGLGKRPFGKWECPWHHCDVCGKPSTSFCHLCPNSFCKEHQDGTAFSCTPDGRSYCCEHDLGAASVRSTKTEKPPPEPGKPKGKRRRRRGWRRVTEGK
AF4-AF9 inh = blocks AF4 peptide binding to human AF9; inhibition, % at 10 µM; AID 651704; AlphaScreen, biotin-AF4 peptide binding to FLAG-AF9; P42568; actives 0.47% (n = 350,000);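 active = every replicate reaching a set inhibition limit, whatever the replicate mean, cut at about 25% in these data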
RAD52 inh = blocks human RAD52 DNA annealing | P43351 | recombinant RAD52 DNA annealing, FRET fluorescence | inhibition, % at 18.7 µM | actives 0.46% (n = 360,000) | AID 651710;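 active = every replicate showing at least 50% inhibition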
Of the large screens only hits and unclear results are named; the others gave an inactive call; ! = not confirmed by another sample; [ ] = another dose, or the depositor's remark. In the library only some 1.5% were active in any assay of this set; here they are far more common.

CCN1CCN(CCNC(=O)c2ccc3c(c2)N(Cc2ccc(F)cc2)C(=O)/C(=C/c2ccccc2)S3)CC1	AF4-AF9 inh 58, RAD52 inh 73
CCOC(=O)/C(C#N)=C/Nc1ccccc1NS(=O)(=O)c1ccc(C)c(C)c1	none (no result: miR-122 sensor)
S=C(NCC1CCCCC1)Nc1ccc(Oc2ccccc2)cc1	miR-122 sensor 117.5
CC1=NN(c2ccc(Cl)c(C(=O)O)c2)C(=O)/C1=C\c1ccc(-c2ccc(C(=O)O)cc2)o1	CASP6 VEID inh 54 (no result: miR-122 sensor)
CC(C)(C)c1ccc(S(=O)(=O)Nc2ccc(C(O)(C(F)(F)F)C(F)(F)F)cc2)cc1	miR-122 sensor 103 (no result: NSD2 HMT inh)
COc1cc(C2C3=C(COC3=O)OC(C)(C)Oc3cc4c(cc32)OCO4)cc(OC)c1OC (configuration not stated)	miR-122 sensor 114
COc1ccc(OC)c(-c2csc(NC(=O)Cc3ccccc3F)n2)c1	miR-122 sensor 117 (no result: NSD2 HMT inh)
COc1cc(O)c2c(c1)oc(=O)c1c3cc(O)c(O)cc3oc21	CASP6 VEID inh 77, RAD52 inh 77 (no result: miR-122 sensor, NSD2 HMT inh)
Cc1csc(C2=C(O)CN(CCc3ccccc3)C2=N)n1	none (no result: CASP6 VEID inh, NSD2 HMT inh, AF4-AF9 inh, RAD52 inh)
COc1ccc(OC)c(NC(=O)Nc2c(O)ccc3ccccc23)c1	none
O=C(/C=C/c1ccc(Br)o1)OCc1nc2ccsc2c(=O)[nH]1	CASP6 VEID inh 38 (no result: NSD2 HMT inh, AF4-AF9 inh)
CC(C)(C)C(=O)Nc1ccc(C(=O)Nc2cccc(Oc3ccc(C(=O)O)c(C(=O)O)c3)c2)cc1	none (no result: miR-122 sensor)
C[C@@H]1CCCCO[C@@H](CN(C)Cc2ccc(C(F)(F)F)cc2)[C@H](C)CN([C@H](C)CO)C(=O)c2cc(NC(=O)Nc3ccccc3)ccc2O1	none (no result: CASP6 VEID inh, NSD2 HMT inh, AF4-AF9 inh, RAD52 inh)
O=C(CSc1nnc(Nc2ccccc2)s1)Nc1ccc(S(=O)(=O)N2CCOCC2)cc1	none (no result: CASP6 VEID inh, AF4-AF9 inh, RAD52 inh)
Cc1noc(C)c1S(=O)(=O)N(C)C[C@@H]1Oc2ccc(NC(=O)Cc3ccccc3)cc2CC(=O)N([C@@H](C)CO)C[C@H]1C	none (no result: CASP6 VEID inh, NSD2 HMT inh, AF4-AF9 inh, RAD52 inh)
CCc1ccc2c(c1)C(NC(C)=O)C(=O)N2CCN1CCOCC1 (configuration not stated)	CASP6 VEID inh 53.8
Cc1ccc(N2NC(=O)/C(=C/c3ccc(-c4ccc(Cl)c(C(=O)O)c4)o3)C2=O)cc1C	none (no result: NSD2 HMT inh)
CN(C)CC(=O)Nc1ccc2c(c1)[C@@H]1C[C@@H](CC(=O)NCc3ccc(-c4ccccc4)cc3)O[C@H](CO)[C@@H]1O2	none (no result: NSD2 HMT inh)
O=C(O)/C=C/c1ccc([N+](=O)[O-])o1	CASP6 VEID inh 61 (no result: miR-122 sensor)
CN(C)CC(=O)N1[C@@H]2c3ccc(-c4ccc(F)cc4)c(=O)n3C[C@@H]2[C@@H](CO)[C@@H]1C(=O)NC1CCCC1	none (no result: NSD2 HMT inh)
Cc1csc(NC(=O)CSc2sc3c(O)cc(=O)[nH]c3c2C#N)n1	CASP6 VEID inh 79
COc1ccc(NC(=O)N2CCCCN3[C@H](CO)[C@H](c4ccc(C#Cc5ccccn5)cc4)[C@H]3C2)cc1	RAD52 inh 66.4 (no result: NSD2 HMT inh)
CN(C)CCNc1ccc2ncn3c4ccc(O)cc4c(=O)c1c23	AF4-AF9 inh 34 (no result: miR-122 sensor)
C[C@H]1CN([C@@H](C)CO)C(=O)Cc2cc(NS(C)(=O)=O)ccc2O[C@@H]1CN(C)C(=O)Nc1ccc2c(c1)OCO2	none (no result: NSD2 HMT inh)
Cc1ccc(S(=O)(=O)N(C)C[C@@H]2Oc3c(NC(=O)c4ccncc4)cccc3C(=O)N([C@H](C)CO)C[C@@H]2C)cc1	none (no result: NSD2 HMT inh)
CCC(=O)N1CC(=O)N2[C@H](CO)[C@H](c3ccc(C#Cc4cccc(F)c4)cc3)[C@H]2C1	none (no result: miR-122 sensor, NSD2 HMT inh)
Cc1noc(C)c1CSc1nc2ccccc2c(=O)n1-c1ccccc1	miR-122 sensor 99 (no result: CASP6 VEID inh, AF4-AF9 inh, RAD52 inh)
CO[C@H]1CN(C)C(=O)c2ccc(NC(=O)C3CC3)cc2OC[C@@H](C)N(C(=O)c2ccccn2)C[C@H]1C	none (no result: miR-122 sensor, NSD2 HMT inh)
COc1ccc(S(=O)(=O)NNC(=O)Cc2csc(C)n2)cc1[N+](=O)[O-]	CASP6 VEID inh 56
COc1ccc(NC(=O)N2CCCCN3[C@H](CO)[C@@H](c4ccc(C#Cc5ccccn5)cc4)[C@@H]3C2)cc1	none (no result: NSD2 HMT inh)
CCc1ccc(-c2cc(C)no2)cc1S(=O)(=O)NCc1ccco1	miR-122 sensor 159.3
O=C(c1ccc(F)cc1)N1C[C@@H]2N[C@H](C1)C2c1ccc(/C=C/c2ccccc2)cc1 (some centres not stated)	AF4-AF9 inh inconclusive, RAD52 inh 65.1 (no result: miR-122 sensor, NSD2 HMT inh)
C[C@@H]1CN([C@@H](C)CO)C(=O)c2cccc(NC(=O)Nc3cccc4ccccc34)c2O[C@H]1CN(C)CC1CC1	CASP6 VEID inh 38 (no result: NSD2 HMT inh)
Cc1ccc(NC(=O)c2sc(N)nc2-c2ccc([N+](=O)[O-])cc2)c(C)c1	AF4-AF9 inh 30 (no result: miR-122 sensor)
Cc1cc2c(cc1C)C(=O)C(Br)=C(N)C2=O	CASP6 VEID inh 74.1
COc1ccc(S(=O)(=O)NCCc2c(C)nn(C)c2Oc2ccccc2)cc1	miR-122 sensor 238 (no result: CASP6 VEID inh, NSD2 HMT inh, AF4-AF9 inh, RAD52 inh)
COc1ccccc1NS(=O)(=O)c1cc(NC(=O)C(C)NC(N)=O)ccc1N1CCCC1 (configuration not stated)	none
O=C(C[C@@H]1CC[C@@H]2[C@H](COC[C@@H](O)CN2S(=O)(=O)c2cccc(F)c2)O1)Nc1ccccc1	none (no result: CASP6 VEID inh, NSD2 HMT inh, AF4-AF9 inh, RAD52 inh)
CO[C@@H]1CN(C)C(=O)c2ccc(NC(=O)Nc3ccc4c(c3)OCO4)cc2OC[C@H](C)NC[C@H]1C	none (no result: miR-122 sensor, NSD2 HMT inh)
CN(C)c1ccc2nc3ccc(=O)cc-3sc2c1	AF4-AF9 inh 66
CN(C)CC(=O)N1CCCCN2[C@@H](CO)[C@@H](c3ccc(-c4ccccc4)cc3)[C@@H]2C1	none (no result: NSD2 HMT inh)
O=C(Cc1cccc([N+](=O)[O-])c1)Nc1cccc(C(=O)N2CCOCC2)c1	none (no result: NSD2 HMT inh)
O=C(OCCN=C1NS(=O)(=O)c2ccccc21)c1ccccc1	miR-122 sensor 215 (no result: CASP6 VEID inh, AF4-AF9 inh, RAD52 inh)
CCOC(=O)/C(C#N)=C/Nc1ccccc1NS(=O)(=O)c1cccc(C(C)=O)c1	CASP6 VEID inh 38
COc1ccc2c3c(n(C)c2c1)[C@@H](CO)N(Cc1nccs1)CC31CCN(C)CC1	none (no result: miR-122 sensor, CASP6 VEID inh, NSD2 HMT inh)
COc1ccc(NC(=O)N(C)C[C@@H]2Oc3ncc(-c4cccnc4)cc3C(=O)N([C@H](C)CO)C[C@@H]2C)cc1	none (no result: NSD2 HMT inh)
COc1cc(/C=C(/C#N)C(=O)Nc2ccccc2)ccc1OCc1ccc(C(=O)O)cc1	CASP6 VEID inh 37.4
Cc1cccc(/C=C(\C(=O)O)c2ccc(S(=O)(=O)N3CCCC3)s2)c1	CASP6 VEID inh 51.6
Fc1ccc(COc2cccc3cccnc23)cc1	none
N#Cc1cc(Cl)c(N2CCOCC2)cc1C#N	none (no result: CASP6 VEID inh, AF4-AF9 inh, RAD52 inh)
CN(C)CC(=O)N[C@H]1CC[C@H](CCn2cc(CN(C)C)nn2)O[C@H]1CO	RAD52 inh 73 (no result: miR-122 sensor, NSD2 HMT inh)
C[C@@H]1CN([C@H](C)CO)C(=O)Cc2cc(N(C)C)ccc2O[C@@H]1CN(C)Cc1ccc(C(=O)Nc2ccccc2N)cc1	miR-122 sensor 130.4[16.7 µM] (no result: NSD2 HMT inh)
O=C1CC(C(=O)Nc2ccc(Br)cc2)C2(CCCC2)O1 (configuration not stated)	CASP6 VEID inh 39.3 (no result: miR-122 sensor)
O=C1NC(=O)/C(=C\c2ccc(Br)o2)S1	CASP6 VEID inh 49 (no result: miR-122 sensor)
